# Measurements reported in the supplement of paper PMC12819154, “High-throughput peptide-centric local stability assay extends protein–ligand identification to membrane proteins, tissues and bacteria” (Nature Structural & Molecular Biology, 2025).
# Compound: CN[C@@H]1C[C@H]2O[C@@](C)([C@@H]1OC)n1c3ccccc3c3c4c(c5c6ccccc6n2c5c31)C(=O)NC4 [staurosporine]
# Assay: log2 fold change of tryptic peptide abundance, ligand vs vehicle (limited proteolysis) (log2 ratio); higher = more trypsin-susceptible (destabilized)
# Settings: ligand concentration: 20 uM; sample: mouse liver crude lysate; replicate design: treated separately
# Sequence of UniProt P56395 (P56395 whole entry): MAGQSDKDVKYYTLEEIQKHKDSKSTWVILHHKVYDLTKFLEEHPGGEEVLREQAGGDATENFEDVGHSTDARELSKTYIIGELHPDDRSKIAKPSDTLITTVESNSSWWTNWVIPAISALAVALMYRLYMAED
# Sequence of UniProt Q8BW96 (Q8BW96 whole entry): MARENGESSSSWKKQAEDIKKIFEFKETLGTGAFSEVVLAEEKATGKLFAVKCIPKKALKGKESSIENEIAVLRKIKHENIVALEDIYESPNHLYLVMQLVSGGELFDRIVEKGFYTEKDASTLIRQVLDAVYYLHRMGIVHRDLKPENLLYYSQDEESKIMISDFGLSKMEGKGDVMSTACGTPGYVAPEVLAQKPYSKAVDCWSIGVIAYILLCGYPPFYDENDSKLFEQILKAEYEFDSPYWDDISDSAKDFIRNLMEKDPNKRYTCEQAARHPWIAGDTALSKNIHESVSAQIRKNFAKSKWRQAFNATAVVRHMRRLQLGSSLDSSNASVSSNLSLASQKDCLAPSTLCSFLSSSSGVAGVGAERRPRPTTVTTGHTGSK
# Sequence of UniProt Q8CC86 (Q8CC86 whole entry): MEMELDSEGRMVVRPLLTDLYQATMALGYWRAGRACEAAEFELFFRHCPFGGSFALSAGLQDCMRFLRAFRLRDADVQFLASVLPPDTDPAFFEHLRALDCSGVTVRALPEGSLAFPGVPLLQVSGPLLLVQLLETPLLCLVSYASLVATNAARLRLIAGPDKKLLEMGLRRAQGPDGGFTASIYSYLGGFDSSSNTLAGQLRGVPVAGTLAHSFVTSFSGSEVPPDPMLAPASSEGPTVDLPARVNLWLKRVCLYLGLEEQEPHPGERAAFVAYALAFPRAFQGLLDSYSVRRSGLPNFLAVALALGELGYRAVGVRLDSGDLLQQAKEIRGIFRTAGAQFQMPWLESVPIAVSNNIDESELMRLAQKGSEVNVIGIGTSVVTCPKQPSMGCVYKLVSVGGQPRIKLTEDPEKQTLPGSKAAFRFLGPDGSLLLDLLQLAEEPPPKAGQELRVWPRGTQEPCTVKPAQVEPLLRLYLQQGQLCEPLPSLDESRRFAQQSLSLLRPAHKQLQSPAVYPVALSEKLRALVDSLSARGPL
# Sequence of UniProt P33622 (P33622 whole entry): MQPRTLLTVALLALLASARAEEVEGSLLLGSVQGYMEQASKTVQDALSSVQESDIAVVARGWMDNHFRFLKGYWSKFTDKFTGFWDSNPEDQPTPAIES
# Sequence of UniProt Q60932 (Q60932 whole entry): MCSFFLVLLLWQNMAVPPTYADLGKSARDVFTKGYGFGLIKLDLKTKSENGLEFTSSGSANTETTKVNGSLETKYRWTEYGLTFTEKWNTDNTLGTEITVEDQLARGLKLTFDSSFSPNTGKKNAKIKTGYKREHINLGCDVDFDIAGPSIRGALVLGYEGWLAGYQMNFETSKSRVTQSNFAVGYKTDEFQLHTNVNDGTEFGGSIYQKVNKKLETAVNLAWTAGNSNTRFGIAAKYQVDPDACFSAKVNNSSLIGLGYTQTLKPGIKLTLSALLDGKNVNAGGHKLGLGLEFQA
# Sequence of UniProt Q7TMR0 (Q7TMR0 whole entry): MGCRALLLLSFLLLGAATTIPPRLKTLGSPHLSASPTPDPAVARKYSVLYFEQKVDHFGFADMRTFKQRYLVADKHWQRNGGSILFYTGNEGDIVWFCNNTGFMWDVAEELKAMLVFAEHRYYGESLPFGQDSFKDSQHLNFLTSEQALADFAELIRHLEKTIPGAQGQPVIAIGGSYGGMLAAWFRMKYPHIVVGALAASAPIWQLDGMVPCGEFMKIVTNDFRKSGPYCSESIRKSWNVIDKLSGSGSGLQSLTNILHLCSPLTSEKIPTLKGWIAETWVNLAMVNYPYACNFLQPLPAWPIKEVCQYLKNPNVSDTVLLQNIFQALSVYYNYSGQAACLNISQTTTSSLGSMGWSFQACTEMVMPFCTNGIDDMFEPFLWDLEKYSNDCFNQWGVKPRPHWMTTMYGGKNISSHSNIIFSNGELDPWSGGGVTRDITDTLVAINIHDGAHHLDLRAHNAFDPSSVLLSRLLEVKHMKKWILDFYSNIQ
# Sequence of UniProt Q9JK48 (Q9JK48 whole entry): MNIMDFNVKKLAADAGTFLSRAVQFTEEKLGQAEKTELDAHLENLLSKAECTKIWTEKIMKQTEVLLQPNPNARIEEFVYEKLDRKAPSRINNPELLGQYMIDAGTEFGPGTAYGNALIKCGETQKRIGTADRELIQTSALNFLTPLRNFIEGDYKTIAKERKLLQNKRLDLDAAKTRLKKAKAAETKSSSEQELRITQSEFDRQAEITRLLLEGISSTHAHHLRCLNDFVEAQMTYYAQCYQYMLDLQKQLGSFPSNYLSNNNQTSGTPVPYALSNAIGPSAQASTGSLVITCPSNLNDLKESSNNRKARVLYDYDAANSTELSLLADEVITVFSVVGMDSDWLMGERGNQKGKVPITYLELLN
# Sequence of UniProt P16331 (P16331 whole entry): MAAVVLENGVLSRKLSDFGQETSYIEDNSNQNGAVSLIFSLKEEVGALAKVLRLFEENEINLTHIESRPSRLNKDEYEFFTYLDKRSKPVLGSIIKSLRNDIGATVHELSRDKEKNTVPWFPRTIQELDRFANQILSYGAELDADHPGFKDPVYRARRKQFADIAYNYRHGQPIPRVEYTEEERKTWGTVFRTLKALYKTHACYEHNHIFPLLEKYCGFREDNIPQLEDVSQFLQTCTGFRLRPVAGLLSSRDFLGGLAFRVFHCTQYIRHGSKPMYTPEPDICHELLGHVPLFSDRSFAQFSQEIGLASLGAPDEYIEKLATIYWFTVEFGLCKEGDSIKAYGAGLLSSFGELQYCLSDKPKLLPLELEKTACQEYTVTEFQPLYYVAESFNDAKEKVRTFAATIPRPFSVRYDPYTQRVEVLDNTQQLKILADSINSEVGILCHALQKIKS
# Sequence of UniProt A6X919 (A6X919 whole entry): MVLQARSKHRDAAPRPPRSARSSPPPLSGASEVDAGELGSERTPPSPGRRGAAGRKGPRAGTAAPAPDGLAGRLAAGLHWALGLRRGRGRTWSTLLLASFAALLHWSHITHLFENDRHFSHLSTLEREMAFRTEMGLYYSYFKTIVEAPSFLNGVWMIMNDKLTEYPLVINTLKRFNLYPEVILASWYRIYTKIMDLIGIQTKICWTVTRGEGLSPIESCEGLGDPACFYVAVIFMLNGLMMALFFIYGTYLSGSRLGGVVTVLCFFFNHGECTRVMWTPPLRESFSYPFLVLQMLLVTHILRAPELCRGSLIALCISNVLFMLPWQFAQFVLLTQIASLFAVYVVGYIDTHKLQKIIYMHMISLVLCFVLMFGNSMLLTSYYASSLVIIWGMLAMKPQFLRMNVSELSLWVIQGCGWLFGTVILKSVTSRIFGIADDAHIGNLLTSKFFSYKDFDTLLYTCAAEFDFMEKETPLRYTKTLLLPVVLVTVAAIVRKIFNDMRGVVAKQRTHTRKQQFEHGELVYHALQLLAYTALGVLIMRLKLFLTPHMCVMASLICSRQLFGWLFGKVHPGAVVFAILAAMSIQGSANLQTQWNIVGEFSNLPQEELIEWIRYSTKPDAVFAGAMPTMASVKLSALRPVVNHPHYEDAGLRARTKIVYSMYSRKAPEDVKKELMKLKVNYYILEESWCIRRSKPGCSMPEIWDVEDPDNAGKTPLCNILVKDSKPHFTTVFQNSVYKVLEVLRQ
# Sequence of UniProt Q9CRD0 (Q9CRD0 whole entry): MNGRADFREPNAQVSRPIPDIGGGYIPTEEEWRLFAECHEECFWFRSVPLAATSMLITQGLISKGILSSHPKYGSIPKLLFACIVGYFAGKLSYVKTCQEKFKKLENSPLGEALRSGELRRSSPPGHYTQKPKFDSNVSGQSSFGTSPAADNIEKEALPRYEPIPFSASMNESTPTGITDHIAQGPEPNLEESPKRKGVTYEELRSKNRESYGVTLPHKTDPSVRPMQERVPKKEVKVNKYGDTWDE
# Sequence of UniProt Q60737 (Q60737 whole entry): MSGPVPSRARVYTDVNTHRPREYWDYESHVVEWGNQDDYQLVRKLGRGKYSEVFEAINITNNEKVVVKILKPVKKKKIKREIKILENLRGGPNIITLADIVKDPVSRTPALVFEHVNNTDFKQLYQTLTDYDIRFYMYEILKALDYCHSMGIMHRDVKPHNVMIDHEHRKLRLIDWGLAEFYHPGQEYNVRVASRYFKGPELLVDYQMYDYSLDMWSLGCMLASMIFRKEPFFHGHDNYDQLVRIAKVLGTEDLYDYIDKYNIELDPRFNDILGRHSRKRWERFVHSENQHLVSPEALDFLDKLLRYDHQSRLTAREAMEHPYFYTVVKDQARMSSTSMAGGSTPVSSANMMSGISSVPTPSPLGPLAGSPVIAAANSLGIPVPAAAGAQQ
# Sequence of UniProt Q80ZM8 (Q80ZM8 whole entry): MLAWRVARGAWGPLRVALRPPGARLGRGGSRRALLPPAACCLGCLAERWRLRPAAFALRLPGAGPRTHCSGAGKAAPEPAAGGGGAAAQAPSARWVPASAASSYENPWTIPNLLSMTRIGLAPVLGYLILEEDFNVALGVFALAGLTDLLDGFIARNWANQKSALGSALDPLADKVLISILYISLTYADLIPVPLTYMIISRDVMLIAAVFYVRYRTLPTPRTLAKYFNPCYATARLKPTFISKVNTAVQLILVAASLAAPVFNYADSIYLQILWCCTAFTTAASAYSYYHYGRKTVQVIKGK
# Sequence of UniProt P09813 (P09813 whole entry): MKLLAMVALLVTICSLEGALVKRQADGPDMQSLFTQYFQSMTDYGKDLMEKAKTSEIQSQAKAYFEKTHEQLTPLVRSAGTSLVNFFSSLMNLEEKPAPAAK
# Sequence of UniProt P10649 (P10649 whole entry): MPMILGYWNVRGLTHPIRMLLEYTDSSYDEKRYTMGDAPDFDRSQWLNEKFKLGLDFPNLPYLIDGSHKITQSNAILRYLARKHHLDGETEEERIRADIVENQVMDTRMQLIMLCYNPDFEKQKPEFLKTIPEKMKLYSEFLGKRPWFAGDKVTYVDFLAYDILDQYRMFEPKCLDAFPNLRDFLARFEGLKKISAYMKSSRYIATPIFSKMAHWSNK
row,Target,log2 fold change
1,"UniProt Q60932 (peptide sequence: LTFDSSFSPNTGKK, peptide start residue: 110)",-0.605
2,"UniProt P50285 (peptide sequence: TQLREPVLNDELPGR, peptide start residue: 277)",0.327
3,"UniProt A6X919 (peptide sequence: AGTAAPAPDGLAGR, peptide start residue: 60)",0.335
4,"UniProt O35492 (peptide sequence: MLEFDPAQR, peptide start residue: 600)",-1.13
5,"UniProt O35488 (peptide sequence: YELIKYDVEKDEPVR, peptide start residue: 394)",0.821
6,"UniProt P09813 (peptide sequence: THEQLTPLVR, peptide start residue: 68)",0.46
7,"UniProt Q9CRD0 (peptide sequence: FKKLENSPLGEALR, peptide start residue: 102)",0.663
8,"UniProt Q8BWW9 (peptide sequence: VKPPFVPTIR, peptide start residue: 928)",-2.86
9,"UniProt Q99J95 (peptide sequence: IGQGTFGEVFK, peptide start residue: 25)",-1
10,"UniProt Q8CIN4 (peptide sequence: TIVSIGDPK, peptide start residue: 238)",-2.05
11,"UniProt Q9Z2B9 (peptide sequence: KIPAPFRPQIR, peptide start residue: 313)",-1.34
12,"UniProt Q99LB7 (peptide sequence: AYGIESHVLSPAETK, peptide start residue: 175)",-0.446
13,"UniProt Q9JK48 (peptide sequence: NFIEGDYK, peptide start residue: 149)",0.247
14,"UniProt P56395 (peptide sequence: YYTLEEIQK, peptide start residue: 11)",0.367
15,"UniProt P16331 (peptide sequence: RKQFADIAYNYR, peptide start residue: 158)",-0.336
16,"UniProt Q80ZM8 (peptide sequence: YFNPCYATAR, peptide start residue: 227)",1.12
17,"UniProt P33622 (peptide sequence: GWMDNHFR, peptide start residue: 61)",0.483
18,"UniProt Q8CC86 (peptide sequence: VCLYLGLEEQEPHPGER, peptide start residue: 253)",-0.575
19,"UniProt P10649 (peptide sequence: YIATPIFSK, peptide start residue: 203)",0.584

row,Target,log2 fold change
1,"UniProt Q8BW96 (peptide sequence: IMISDFGLSK, peptide start residue: 161)",-1.32
2,"UniProt Q9QZD8 (peptide sequence: MTGMALQVVR, peptide start residue: 43)",0.567
3,"UniProt Q6PDI5 (peptide sequence: NLTSNMWR, peptide start residue: 1165)",0.284
4,"UniProt P24456 (peptide sequence: RVQQEIDAVIGQVR, peptide start residue: 333)",-0.553
5,"UniProt Q91VJ4 (peptide sequence: DTGHVYAMK, peptide start residue: 110)",-3.23
6,"UniProt Q7TMR0 (peptide sequence: AHNAFDPSSVLLSR, peptide start residue: 459)",0.784
7,"UniProt O54781 (peptide sequence: HFTEDIQTR, peptide start residue: 500)",-1.82
8,"UniProt P47911 (peptide sequence: HQEGEIFDTEK, peptide start residue: 235)",0.281
9,"UniProt Q9CR62 (peptide sequence: NGLDVLLK, peptide start residue: 261)",0.377
10,"UniProt P47754 (peptide sequence: TSVETALR, peptide start residue: 122)",-0.836
11,"UniProt Q8CIE6 (peptide sequence: VTTVTEIGKDVIGLR, peptide start residue: 1203)",-0.699
12,"UniProt Q9EPE9 (peptide sequence: EVTPVSSIPIETHR, peptide start residue: 553)",-0.718
13,"UniProt P12367 (peptide sequence: IVDVIGEK, peptide start residue: 270)",0.593
14,"UniProt Q60737 (peptide sequence: VYTDVNTHRPR, peptide start residue: 11)",0.264
15,"UniProt Q9DCN1 (peptide sequence: AIAHQLIK, peptide start residue: 446)",-0.997
16,"UniProt Q66GT5 (peptide sequence: IDHTVLLGALPLK, peptide start residue: 41)",0.379
17,"UniProt Q61831 (peptide sequence: DLKPSNIVVK, peptide start residue: 151)",-1.06
18,"UniProt Q9ERE3 (peptide sequence: PTDFDFLK, peptide start residue: 32)",-2.47
19,"UniProt P37172 (peptide sequence: GSWQGENVAVK, peptide start residue: 225)",-2.41
